# A number with no mark means an inactive call. Results filed as inconclusive are left out. A call without a number means that no potency is given here. Activity calls are given as the source filed them. Unless noted, calls follow the shape of the dose curve; as a rule, active = well fitted curve in the direction sought with a large enough effect in the repeat runs; inconclusive = weak or mixed curves; inactive = no such curve, though single readings can be large; an effect the other way counts as inactive or inconclusive.
# What was measured:
# [1] = qHTS assay to identify small molecule antagonists of the estrogen related receptor (ERR) signaling pathway from Tox21 library - cell viability counter screen (AID 1224834); also: nearly all actives have a fitted effect of over 30% in size; also: potency is read from the fitted curve at half-maximal effect
# How it was run: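 CellTiter-Fluor fluorescence measured; ERR cells; 17.5 h compound incubation at 37 C; 30 min reagent step.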
# [2] = molecular target: Luciferin 4-monooxygenase (Photinus pyralis) (UniProt P08659); assay: qHTS assay to identify small molecule inhibitors of firefly luciferase (AID 1224835); also: nearly all actives have a fitted effect of over 25% in size
# Sequence of Luciferin 4-monooxygenase (Photinus pyralis) (P08659 whole entry, looked up): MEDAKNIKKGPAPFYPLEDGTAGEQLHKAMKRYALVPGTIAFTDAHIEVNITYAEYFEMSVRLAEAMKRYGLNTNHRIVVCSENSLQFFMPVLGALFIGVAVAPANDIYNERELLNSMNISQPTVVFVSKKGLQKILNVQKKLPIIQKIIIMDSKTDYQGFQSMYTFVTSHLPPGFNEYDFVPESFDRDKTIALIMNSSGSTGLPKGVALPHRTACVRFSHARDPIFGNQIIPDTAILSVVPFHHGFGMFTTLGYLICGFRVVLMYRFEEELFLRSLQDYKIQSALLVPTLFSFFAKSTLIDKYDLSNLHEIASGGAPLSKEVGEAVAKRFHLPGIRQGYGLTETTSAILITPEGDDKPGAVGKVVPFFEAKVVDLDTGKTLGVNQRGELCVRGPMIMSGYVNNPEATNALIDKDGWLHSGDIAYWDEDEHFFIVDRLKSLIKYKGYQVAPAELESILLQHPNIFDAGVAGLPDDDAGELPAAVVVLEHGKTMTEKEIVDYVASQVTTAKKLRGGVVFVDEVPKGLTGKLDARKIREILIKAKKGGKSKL
# How it was run: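 Biochemical qHTS: compounds run as interplate titrations against purified firefly enzyme, with D-luciferin and ATP each at its KM concentration. Light output recorded by CCD imaging.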
# [3] = molecular target: Nuclear receptor subfamily 1 group I member 3 (Homo sapiens) (UniProt Q14994); assay: qHTS assay to identify small molecule antagonists of the constitutive androstane receptor (CAR) signaling pathway (AID 1224838);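 also: HepG2 cells stably expressing hCAR with CYP2B6 luciferase reporter stimulated by CITCO; nearly all actives have a fitted effect of over 40% in size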
# Sequence of Nuclear receptor subfamily 1 group I member 3 (Homo sapiens) (Q14994 whole entry, looked up): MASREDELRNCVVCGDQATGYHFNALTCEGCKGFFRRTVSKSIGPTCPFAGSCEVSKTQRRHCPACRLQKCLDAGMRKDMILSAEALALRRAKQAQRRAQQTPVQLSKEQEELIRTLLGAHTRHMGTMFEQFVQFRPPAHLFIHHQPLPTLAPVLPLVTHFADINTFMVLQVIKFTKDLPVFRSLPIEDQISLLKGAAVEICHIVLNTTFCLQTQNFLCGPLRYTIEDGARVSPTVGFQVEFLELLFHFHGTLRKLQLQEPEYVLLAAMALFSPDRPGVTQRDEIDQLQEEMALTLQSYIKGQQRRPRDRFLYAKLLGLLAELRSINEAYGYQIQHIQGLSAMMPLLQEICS
# How it was run: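 Reporter luminescence was quantified after 24 h exposure of hCAR/CYP2B6-2.2kb double-stable HepG2 cells to compounds at 15 concentrations in the presence of 50 nM CITCO final.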
# [4] = molecular target: Nuclear receptor subfamily 1 group I member 3 (Homo sapiens) (UniProt Q14994); assay: qHTS assay to identify small molecule agonists of the constitutive androstane receptor (CAR) signaling pathway (AID 1224839); also: nearly all actives have a fitted effect of over 15% in size; also: potency is read from the fitted curve at half-maximal effect;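 as to activation: HepG2 cells stably carrying human CAR and a CYP2B6 luciferase reporter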
# How it was run: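 Cells were plated and incubated 4 hrs, then dosed with compounds at 15 concentrations. PK11195 was added to 0.75 uM final. After 24 hrs at 37 C, luciferase luminescence was measured.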
# [5] = qHTS assay to identify small molecule antagonists of the estrogen related receptor signaling pathway with the pleiotropic PPARgamma coactivator (PGC) from Tox21 10K library - cell viability counter screen (AID 1224840; active = well fitted cell-killing curve with a large enough effect in the repeat runs, not every such curve was filed as active; also: nearly all actives have a fitted effect of over 40% in size; also: potency is read from the fitted curve at half-maximal effect)
# How it was run: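 Here the PGC/ERR cells serve as a cytotoxicity control: they are exposed to compounds for 17.5 hours at 37 C, and live-cell signal is quantified using CellTiter-Fluor fluorescence.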
# [6] = molecular target: Thyrotropin receptor (Homo sapiens) (UniProt P16473); assay: qHTS assay to identify small molecule agonists of the thyroid stimulating hormone receptor (TSHR) signaling pathway (AID 1224843; calls by dose curve; also: nearly all actives have a fitted effect of over 45% in size; also: potency is read from the fitted curve at half-maximal effect)
# Sequence of Thyrotropin receptor (Homo sapiens) (P16473 whole entry, looked up): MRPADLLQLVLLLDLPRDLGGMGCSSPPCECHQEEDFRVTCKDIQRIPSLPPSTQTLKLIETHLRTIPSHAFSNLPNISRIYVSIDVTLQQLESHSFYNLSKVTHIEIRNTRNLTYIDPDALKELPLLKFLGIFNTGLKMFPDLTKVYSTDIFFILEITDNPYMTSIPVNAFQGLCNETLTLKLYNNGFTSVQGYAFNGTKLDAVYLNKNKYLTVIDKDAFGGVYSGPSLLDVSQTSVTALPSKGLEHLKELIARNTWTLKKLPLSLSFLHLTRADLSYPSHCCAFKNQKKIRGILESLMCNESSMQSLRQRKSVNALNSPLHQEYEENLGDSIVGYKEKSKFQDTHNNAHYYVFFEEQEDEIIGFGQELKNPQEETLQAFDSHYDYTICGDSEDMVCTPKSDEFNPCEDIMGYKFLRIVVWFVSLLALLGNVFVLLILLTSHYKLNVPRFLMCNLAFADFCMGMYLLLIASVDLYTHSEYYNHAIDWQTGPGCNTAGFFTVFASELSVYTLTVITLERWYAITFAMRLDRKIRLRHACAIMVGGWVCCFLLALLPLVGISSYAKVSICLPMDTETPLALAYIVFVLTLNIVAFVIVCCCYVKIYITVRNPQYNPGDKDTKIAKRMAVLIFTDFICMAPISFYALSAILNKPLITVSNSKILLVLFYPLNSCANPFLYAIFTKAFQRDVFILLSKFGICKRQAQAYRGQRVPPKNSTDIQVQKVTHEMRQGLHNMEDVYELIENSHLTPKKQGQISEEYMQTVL
# How it was run: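 Steps: seed 800 TSHR-HEK293 cells per well; add test compound and hold 30 min at ambient temperature; dispense cAMP-d2 then anti-cAMP cryptate; incubate 1 h at ambient; measure fluorescence intensity.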
# [7] = qHTS assay to identify small molecule agonists of the hypoxia (HIF-1) signaling pathway - cell viability counter screen (AID 1224844; calls by dose curve; also: nearly all actives have a fitted effect of over 50% in size; also: potency is read from the fitted curve at half-maximal effect)
# How it was run: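 Multiplexed with the HRE beta-lactamase assay, this viability read used CellTiter-Glo luminescence (30 min, RT) on HRE-bla ME-180 cells treated 17 hrs with compounds in 0.5% dialyzed FBS medium.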
# [8] = qHTS assay to identify small molecule agonists of H2AX (AID 1224845; active = well fitted activation curve with a large enough effect in the signal ratio in the repeat runs, not every such curve was filed as active; the % refers to the signal ratio)
# How it was run: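 Wild-type CHO-K1 cells, plated overnight, exposed 3hr at 37C to 15 concentrations (0.76% DMSO final). Lysed, then HTRF anti-pH2AX (S139) cryptate and anti-H2AX-d2 antibodies, 24 hr room temperature; 665/620 nm emission read.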
# [9] = qHTS assay to identify small molecule agonists of the hypoxia (HIF-1) signaling pathway (AID 1224846; active = well fitted activation curve with a large enough effect in the signal ratio in the repeat runs, not every such curve was filed as active; the % refers to the signal ratio)
# How it was run: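 Hypoxia-pathway activation was scored as increased beta-lactamase from an HRE-controlled reporter in ME-180 cells; plated at 2,000 cells per well with 0.5% dialyzed FBS, they were exposed 17 hrs to compounds and then given CCF4-AM.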
# [10] = qHTS assay to identify small molecule agonists of H2AX - cell viability counter screen (AID 1224847; calls by dose curve; also: nearly all actives have a fitted effect of over 30% in size; also: potency is read from the fitted curve at half-maximal effect)
# How it was run: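 Cytotoxicity counter screen in wild-type CHO-K1 cells: a 3 hr compound treatment at 37C across 15 concentrations, followed by CellTiter-Glo luminescence to gauge viable cells.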
# [11] = qHTS RealTime-Glo MT Cell Viability Assay in HepG2 cells - 24 hour (AID 1224867); also: nearly all actives have a fitted effect of over 50% in size; also: potency is read from the fitted curve at half-maximal effect
# How it was run: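 Viability was tracked continuously by NanoLuc luminescence from prosubstrate reduced by living HepG2 cells, at successive time points over 40 h of compound exposure. Cells with reagent were preincubated 5 h at 37 °C before compound addition.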
# [12] = qHTS RealTime-Glo MT Cell Viability Assay in HEK293 cells - 32 hour (AID 1224868); also: nearly all actives have a fitted effect of over 50% in size; also: potency is read from the fitted curve at half-maximal effect
# How it was run: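 Viability tracked continuously by luminescence as live cells reduce a prosubstrate for NanoLuc; HEK293 cells preincubated 5 h, compound-treated at 37 C, and read at 0, 8, 16, 24, 32 and 40 h.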
# [13] = A CellTox Green Cytotoxicity Assay to monitor cytotoxicity in HEK293 cells - 0 hour (AID 1224869); also: nearly all actives have a fitted effect of over 50% in size
# How it was run: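 Seeding of HEK293 cells together with cytotoxicity dye preceded a 5 h incubation at 37 C/5% CO2. Test compounds in DMSO were then added and fluorescence monitored across 40 h.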
# [14] = qHTS RealTime-Glo MT Cell Viability Assay in HepG2 cells - 40 hour (AID 1224870); also: nearly all actives have a fitted effect of over 50% in size; also: potency is read from the fitted curve at half-maximal effect
# How it was run: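 HepG2 cells (600/well) mixed with RealTime-Glo MT reagent, settled 5 h at 37 C/5% CO2 before compound addition. Nonlytic NanoLuc luminescence from viable-cell prosubstrate reduction read repeatedly during 40 h treatment at 37 C.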
# [15] = qHTS assay to identify small molecule agonists of the constitutive androstane receptor (CAR) signaling pathway - cell viability counter screen (AID 1224836); also: nearly all actives have a fitted effect of over 45% in size
# How it was run: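 Cells were seeded and incubated 4 hrs. Compounds were added across 15 concentrations together with PK11195 at 0.75 uM final. Plates were incubated 23 hrs at 37 C. CellTiter-Fluor was added and fluorescence measured.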
# [16] = qHTS assay to identify small molecule antagonists of the constitutive androstane receptor (CAR) signaling pathway - cell viability counter screen (AID 1224837); also: nearly all actives have a fitted effect of over 45% in size
# How it was run: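 Using CellTiter-Fluor, viability is scored in HepG2 cells stably carrying hCAR and a 2.2kb CYP2B6 reporter after 23 hr compound exposure across 15 concentrations, with CITCO present at 50 nM.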
# [17] = qHTS assay to identify small molecule antagonists of the estrogen related receptor signaling pathway with the pleiotropic PPARgamma coactivator (PGC) from Tox21 10K library (AID 1224841; call rule not given here)
# How it was run: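 Each well held 2,000 PGC/ERR cells, pre-incubated six hours (37 C, 5% CO2). Test substances in DMSO were added by pin tool and left for 18 h at 37 C before luciferase detection by One-Glo.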
# [18] = qHTS assay to identify small molecule agonists of the estrogen related receptor signaling pathway with the pleiotropic PPARgamma coactivator (PGC) from Tox21 10K library (AID 1224842); also: nearly all actives have a fitted effect of over 15% in size
# How it was run: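 PGC/ERR reporter cell line, 2,000 cells per well, incubated 6 h at 37 C before 23 nL compound in DMSO was added. After 18 h at 37 C, One-Glo luminescence read following 30 min at room temperature.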
# [19] = qHTS assay to identify small molecule agonists of the estrogen related receptor (ERR) signaling pathway from Tox21 library (AID 1224849; calls by dose curve; also: nearly all actives have a fitted effect of over 15% in size); conditions: ERR reporter cell line, ONE-Glo luciferase, 18 h; at 92.4 µM (top of the series) unless noted
# How it was run: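 Six hours post-seeding at 37 C/5% CO2, ERR cells receive DMSO-solubilised compounds; after 18 h at 37 C, ONE-Glo reagent is applied and luminescence recorded.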
# [20] = qHTS assay to identify small molecule antagonists of the estrogen related receptor (ERR) signaling pathway from Tox21 library (AID 1224848); also: nearly all actives have a fitted effect of over 50% in size; also: potency is read from the fitted curve at half-maximal effect
# How it was run: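 Luminescent reporter read-out (ONE-Glo) from NTP's ERR cell line after 18 h treatment at 37 C with DMSO-dissolved Tox21 compounds; cells pre-plated 6 h beforehand at 2,000 per well.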
Compound,Potency [1],Potency [2],Potency [3],Potency [4],Potency [5],Potency [6],Potency [7],Potency [8],outcome [9],Potency [10],Potency [11],Potency [12],Potency [13],Potency [14],Potency [15],Potency [16],Potency [17],outcome [18],"activity change, positive = activation [19]",Potency [20]
O=C(O)c1ccc2[nH]cc(CCCCN3CC=C(c4ccccc4)CC3)c2c1,inactive,inactive,inactive,inactive,inactive,inactive,inactive,inactive,inactive,inactive,inactive,inactive,inactive,inactive,–,–,–,–,–,–
CC1COC2(c3ccccc3Cl)c3cc(Cl)ccc3NC(=O)CN12 (centres undefined),–,inactive,–,inactive,inactive,inactive,inactive,inactive,inactive,inactive,inactive,–,inactive,inactive,inactive,inactive,21.1 µM (active),inactive,-27.8% [at 42.5 µM],–
CCCCCCBr,inactive,–,inactive,inactive,inactive,inactive,inactive,inactive,inactive,inactive,inactive,inactive,inactive,inactive,–,inactive,–,inactive,0.352%,inactive
CCOP(=S)(OCC)SCSP(=S)(OCC)OCC,inactive,inactive,inactive,27.3 µM (active),inactive,–,inactive,–,inactive,inactive,inactive,inactive,inactive,inactive,–,–,–,–,–,–
CCOP(=S)(OCC)Oc1ncn(-c2ccccc2)n1,inactive,–,inactive,30.6 µM (active),inactive,–,–,inactive,inactive,–,inactive,–,inactive,inactive,inactive,inactive,–,–,–,–
O=[N+]([O-])c1ccc(CBr)cc1,inactive,inactive,inactive,–,inactive,inactive,24.2 µM (active),inactive,–,inactive,inactive,inactive,inactive,inactive,–,–,–,–,–,–
CC(CC(C#N)(c1ccccc1)c1ccccc1)N(C)C (centres undefined),–,inactive,inactive,27.2 µM (active),inactive,inactive,–,inactive,inactive,inactive,inactive,–,inactive,inactive,–,–,–,–,–,–
N#CC(CCc1ccc(Cl)cc1)(Cn1cncn1)c1ccccc1 (centres undefined),30.6 µM (active),inactive,inactive,21.7 µM (active),34.4 µM (active),8.63 µM (active),30.9 µM (active),inactive,–,50.5 µM (active),38.9 µM (active),17.4 µM (active),inactive,49 µM (active),–,–,34.4 µM (active),inactive,-69.7%,17.2 µM (active)
C[C@]12CC[C@H]3[C@@H](CC=C4C[C@@H](O)CC[C@@]43C)[C@@H]1CC[C@@H]2O,inactive,–,–,–,inactive,–,inactive,inactive,–,inactive,–,inactive,inactive,inactive,inactive,–,–,–,–,–

# From PubChem BioAssay (Tox21)
